We go through eight molecules from PubChem BioAssay (NCI).

Values joined by “and” are separate entries in the source; they are usually repeats but may differ in a detail not shown here. Equal values may be shown once. About 83,000 compounds went through this panel and 20% of them were active in at least one assay; those are over-represented in the sample as a whole.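 48-hour exposure, single concentration, 96-well plates; percent growth endpoint where 0 means no net growth. Active: below 10.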 Unmarked numbers belong to inactive results. Active and inactive are the calls of the source.

Common to all, as to test: NCI-60 one-dose screen, 48 h (100 = growth as untreated, 0 = no growth, -100 = all killed)
One assay concerns SK-MEL-2 melanoma. The note with it: 10 µM unless noted.
A further assay has as its system EKVX NSCLC. As to conditions: 10 µM unless noted.
In the next assay the test system is SN12C renal. As to conditions: 10 µM unless noted.
For the next assay, the system named is UO-31 renal. As to conditions: 10 µM unless noted.
Another assay concerns TK-10 renal.
The test system of the next assay is ACHN renal. The note with it: 10 µM unless noted.
The test system of a further assay is CAKI-1 renal. The note with it: 10 µM unless noted.
The test system of a further assay is A498 renal. The note with it: 10 µM unless noted.
The next assay has as its system CCRF-CEM leukemia. As to conditions: 10 µM unless noted.
The subject of a further assay is MOLT-4 leukemia. The note with it: 10 µM unless noted.
The test system of another assay is SR leukemia. The note with it: 10 µM unless noted.
The next assay concerns RPMI-8226 leukemia. As to conditions: 10 µM unless noted.
A further assay has as its system OVCAR-8 ovarian. As to conditions: 10 µM unless noted.
The subject of the next assay is OVCAR-5 ovarian. The note with it: 10 µM unless noted.
A further assay concerns OVCAR-4 ovarian. As to conditions: 10 µM unless noted.
In another assay the test system is SK-OV-3 ovarian. The note with it: 10 µM unless noted.
The next assay relates to IGROV1 ovarian. As to conditions: 10 µM unless noted.
In a further assay the test system is OVCAR-3 ovarian. The note with it: 10 µM unless noted.
A further assay relates to HS 578T breast. The note with it: 10 µM unless noted.
A further assay concerns NCI/ADR-RES ovarian. As to conditions: 10 µM unless noted.

Take `CCC1=CC2CN(C1)Cc1c([nH]c3ccccc13)[C@@](C(=O)OC)(c1cc3c(cc1OC)N(C)[C@H]1[C@@](O)(C(=O)OC)[C@H](OC(C)=O)[C@]4(CC)C=CCN5CC[C@]31[C@@H]54)C2` (some centres undefined): the growth was 5.95% (active) in the assay on SK-MEL-2 melanoma; 68.6% in the assay on EKVX NSCLC; 36.9% with SN12C renal; 51.5% in the assay on UO-31 renal; 41.2% with TK-10 renal (10 µM unless noted); 34.1% with ACHN renal. The growth is 44.3% with CAKI-1 renal; -14.6% (active) with A498 renal; 19.1% in the assay with CCRF-CEM leukemia; 6.56% (active) in the assay on MOLT-4 leukemia; 6.9% (active) in the assay with SR leukemia; 31.4% with RPMI-8226 leukemia. Moreover, the growth in the assay with OVCAR-8 ovarian is 21.3%; in the assay on OVCAR-5 ovarian, 15.6%; in the assay with OVCAR-4 ovarian, 29.6%; in the assay with SK-OV-3 ovarian, 7.75% (active); in the assay on IGROV1 ovarian, 35.7%; in the assay with OVCAR-3 ovarian, -29.6% (active). Moreover, the growth with HS 578T breast is 29.1%; in the assay on NCI/ADR-RES ovarian, -16.1% (active).

Turning to `O=C1N(Cc2ccccc2Cl)c2ccccc2C12NN=C(c1ccccc1)S2` (centres undefined), the growth in the assay with SK-MEL-2 melanoma was 91.3%; with EKVX NSCLC, 58.1%; in the assay with SN12C renal it was 64.1%; in the assay with UO-31 renal, 54.2%; with TK-10 renal (10 µM unless noted), 105%; with ACHN renal, 59.4%. In addition, the growth with CAKI-1 renal is 47.4%; in the assay on A498 renal, 52.8%; in the assay on CCRF-CEM leukemia, 57.3%; with MOLT-4 leukemia it was 53.6%; in the assay with SR leukemia it was 40%; in the assay with RPMI-8226 leukemia, 66.3%. Besides, the growth was 45.8% in the assay with OVCAR-8 ovarian; 78.6% with OVCAR-5 ovarian; 51.8% with OVCAR-4 ovarian; 83.2% with SK-OV-3 ovarian; 61.7% in the assay on IGROV1 ovarian; 68.7% in the assay with OVCAR-3 ovarian. For the same molecule, the values for the growth in the assay with HS 578T breast and with NCI/ADR-RES ovarian were 69.6% and 45.2%, respectively.

As to `CCOC(OCC)c1cnc2nc(NC(C)=O)[nH]c(=O)c2n1`, the growth with SK-MEL-2 melanoma is 95.4%; in the assay on EKVX NSCLC, 109%; in the assay with SN12C renal, 101%; in the assay with UO-31 renal, 82.6%; with TK-10 renal (10 µM unless noted), 104%; in the assay with ACHN renal, 103%. The growth in the assay on CAKI-1 renal was 102%; with A498 renal, 73%; in the assay on CCRF-CEM leukemia it was 107%; in the assay on MOLT-4 leukemia, 103%; in the assay with SR leukemia it was 99.9%; with RPMI-8226 leukemia, 106%. The growth in the assay on OVCAR-8 ovarian is 102%; in the assay with OVCAR-5 ovarian, 101%; in the assay on OVCAR-4 ovarian, 107%; in the assay on SK-OV-3 ovarian, 106%; in the assay with IGROV1 ovarian, 101%; in the assay with OVCAR-3 ovarian it was 113%. Moreover, the growth with HS 578T breast was 102%.

With `COc1ccc(-c2cc(-c3cn(-c4cccc(Cl)c4)nc3-c3ccc(OC)cc3)[nH]c(=S)n2)cc1`, the growth in the assay on SK-MEL-2 melanoma is 88.9%; with EKVX NSCLC it was 90.4%; in the assay with SN12C renal it was 73.6%; in the assay on UO-31 renal, 84.7%; in the assay with TK-10 renal (10 µM unless noted), 93.8%; in the assay with ACHN renal, 80.5%. The growth was 104% with CAKI-1 renal; 69.3% in the assay on A498 renal; 73.6% in the assay on CCRF-CEM leukemia; 42.4% with MOLT-4 leukemia; 75.3% with SR leukemia; 50.1% in the assay on RPMI-8226 leukemia. In addition, the growth was 84% with OVCAR-8 ovarian; 97% in the assay on OVCAR-5 ovarian; 75.8% in the assay on OVCAR-4 ovarian; 90.1% with SK-OV-3 ovarian; 59.4% in the assay on IGROV1 ovarian; 108% in the assay with OVCAR-3 ovarian. In the assay on HS 578T breast, the growth is 88.7%.

Regarding `COc1ccc2c(c1)sc1nc(-c3ccccc3)c(-c3cccc4ccccc34)n12`, the growth in the assay on SK-MEL-2 melanoma is 27.5%; in the assay on EKVX NSCLC, 28.7%; in the assay with SN12C renal, 44.7%; with UO-31 renal, 47.7%; in the assay with TK-10 renal (10 µM unless noted), 37.9%; in the assay on ACHN renal, 49.1%. Besides, the growth was 29.3% with CAKI-1 renal; 0.895% (active) in the assay with A498 renal; 22.3% with CCRF-CEM leukemia; 27.1% with MOLT-4 leukemia; 10.5% in the assay on SR leukemia; 18.8% in the assay on RPMI-8226 leukemia. For the same molecule, the growth was 19.4% in the assay with OVCAR-8 ovarian; 44.7% in the assay with OVCAR-5 ovarian; 65% in the assay with OVCAR-4 ovarian; 10.5% with SK-OV-3 ovarian; 34.4% in the assay on IGROV1 ovarian; -50.3% (active) with OVCAR-3 ovarian. In addition, the growth in the assay with HS 578T breast is 19.8%.

Turning to `O=C(Nc1cccc(N=Cc2c(O)ccc3ccccc23)c1)c1ccccc1`, the growth with SK-MEL-2 melanoma was 87.9%; with EKVX NSCLC it was 93.8%; in the assay on SN12C renal, 99%; in the assay with UO-31 renal, 65.9%; with TK-10 renal (10 µM unless noted), 92.4%; with ACHN renal it was 96.3%. Further, the growth in the assay on CAKI-1 renal is 84.7%; with A498 renal, 103%; with CCRF-CEM leukemia, 90.8%; with MOLT-4 leukemia, 147%; in the assay on SR leukemia it was 101%; with RPMI-8226 leukemia, 94.6%. Moreover, the growth was 93% with OVCAR-8 ovarian; 108% in the assay on OVCAR-5 ovarian; 88.1% with OVCAR-4 ovarian; 90.4% with SK-OV-3 ovarian; 101% in the assay on IGROV1 ovarian; 103% with OVCAR-3 ovarian. Moreover, in the assay with HS 578T breast, the growth was 97.4%.

For the molecule `Cc1cc(O)c2cc3c(O)c(O)ccc3cc2c1`, the growth in the assay with SK-MEL-2 melanoma is 124%; in the assay with EKVX NSCLC it was 106%; in the assay with SN12C renal, 112%; with UO-31 renal, 102%; in the assay with TK-10 renal (10 µM), 115%; in the assay with TK-10 renal (100 µM), -14.3% (active) and -64.8% (active). Besides, the growth in the assay on ACHN renal is 106%; with CAKI-1 renal, 105%; in the assay with A498 renal it was 103%; in the assay on CCRF-CEM leukemia, 118%; in the assay on MOLT-4 leukemia, 105%; in the assay on SR leukemia, 101%. The growth is 115% with RPMI-8226 leukemia; 81.5% in the assay with OVCAR-5 ovarian; 109% in the assay on SK-OV-3 ovarian; 98.1% in the assay with IGROV1 ovarian; 133% with OVCAR-3 ovarian; 110% in the assay with HS 578T breast. The growth with NCI/ADR-RES ovarian is 109%.

As to `O=c1c2cc(Cl)ccc2oc2ccc(OCCCCCN3CCCCCC3)cc12`, the growth was 96.5% in the assay with SK-MEL-2 melanoma; 89.6% in the assay on EKVX NSCLC; 80.9% with SN12C renal; 78.6% with UO-31 renal; 89.2% in the assay on TK-10 renal (10 µM unless noted); 110% in the assay on ACHN renal. The growth was 94.6% in the assay with CAKI-1 renal; 68.9% in the assay on A498 renal; 60.5% in the assay with CCRF-CEM leukemia; 48.5% in the assay with MOLT-4 leukemia; 47.5% with SR leukemia; 60.3% in the assay with RPMI-8226 leukemia. Also, the growth in the assay on OVCAR-8 ovarian was 82.1%; in the assay with OVCAR-5 ovarian, 97.9%; with OVCAR-4 ovarian it was 91.8%; with SK-OV-3 ovarian, 78.9%; in the assay with IGROV1 ovarian it was 90.6%; in the assay with OVCAR-3 ovarian it was 81.5%. Besides, the growth in the assay on HS 578T breast was 83%.
